# BAZ2B block – BAZ2B (human) inhibition. hit rate 4.4% among 360,000. Potency, µM (doses to about 114 µM), usual class: inhibitors. Q9UIF8. AlphaScreen BAZ2B-H3K14Ac peptide displacement; further: nearly all actives have a fitted effect of over 60% in size
#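 Inhibition is scored as reduced AlphaScreen emission. The BAZ2B/b-H3(5-23)K14Ac complex (50 nM each) in PBS pH 7.4, 0.01% Tween-20 meets compound (up to 110 uM) for 30 min at RT before bead addition.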
# HP1b chromo inh – inhibitors of HP1-beta chromodomain binding to methylated histone tails; P83916; AlphaScreen HP1-beta / biotin-H3K9me3 peptide binding; Potency, µM (highest dose often 114 µM), actives largely listed as inhibitors; hit rate 0.56% among 390,000; AID 540317; further: nearly all actives have a fitted effect of over 70% in size
#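 HP1-beta protein (50 nM final) preincubated 30 min at room temperature with biotinylated H3(1-18)K9me3 peptide (50 nM) in PBS pH 7.4, 0.01% Tween-20, then compound added for 30 min. AlphaScreen streptavidin donor/nickel chelate acceptor beads (10 ug/mL final), 30 min dark, luminescence read.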
# G9a block – blocks human histone lysine methyltransferase G9a; G9a H3K9 monomethylation, AlphaScreen, 2 h; Potency, µM (doses to about 102 µM), actives largely listed as inhibitors; hit rate 8.8% among 350,000; AID 504332; further: nearly all actives have a fitted effect of over 75% in size
#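 Readings reflect AlphaScreen signal from monomethyl-H3K9 antibody detection. HMT at 20 nM; substrate b-H3K9 500 nM; cofactor SAM 20 uM; 2 h RT reaction; compounds tested as titrations in qHTS with 15 min preincubation.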
# 12-LOX inh – inhibitors of human 12S-lipoxygenase ALOX12. AID 1671190. Potency, µM (series often up to 108 µM), hits mostly inhibitors. hit rate 1.1% among 580,000. P18054. purified 12hLO, xylenol orange hydroperoxide absorbance
# Target sequence (P18054 whole entry, looked up): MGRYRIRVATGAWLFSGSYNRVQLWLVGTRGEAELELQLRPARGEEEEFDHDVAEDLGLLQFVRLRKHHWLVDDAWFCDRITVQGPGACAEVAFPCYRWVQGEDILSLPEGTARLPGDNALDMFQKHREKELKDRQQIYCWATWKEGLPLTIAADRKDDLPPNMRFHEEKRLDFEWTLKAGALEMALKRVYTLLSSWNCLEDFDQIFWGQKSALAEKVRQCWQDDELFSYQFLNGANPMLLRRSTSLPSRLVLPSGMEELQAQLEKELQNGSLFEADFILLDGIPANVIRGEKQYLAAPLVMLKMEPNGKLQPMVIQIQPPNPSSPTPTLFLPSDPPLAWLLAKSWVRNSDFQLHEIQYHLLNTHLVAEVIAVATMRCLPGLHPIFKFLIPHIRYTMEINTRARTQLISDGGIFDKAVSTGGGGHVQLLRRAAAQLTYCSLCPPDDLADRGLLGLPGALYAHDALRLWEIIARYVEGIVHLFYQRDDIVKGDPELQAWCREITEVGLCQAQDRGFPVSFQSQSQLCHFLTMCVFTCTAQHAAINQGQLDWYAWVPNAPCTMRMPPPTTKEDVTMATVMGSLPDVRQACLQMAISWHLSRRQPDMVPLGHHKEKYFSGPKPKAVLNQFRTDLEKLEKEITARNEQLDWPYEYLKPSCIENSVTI
#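 Hydroperoxide product was detected by ferrous iron/xylenol orange as the 573 to 405 nm absorbance ratio. Arachidonic acid at 40 uM (final) was turned over for 30 min at room temperature by 150 nM human 12hLO, pH 7.0 Hepes buffer, after 15 min compound preincubation.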
# JMJD2A Tudor – inhibitors of human JMJD2A Tudor domain | AlphaScreen JMJD2A-Tudor / H3K4me3 peptide binding | Potency, µM (titrated, usually from 114 µM), most hits filed as inhibitors | AID 504339 | O75164 | hit rate 4.4% among 390,000; further: nearly all actives have a fitted effect of over 50% in size
# PLK1 PBD inh – inhibitors of human PLK1 polo-box domain binding; P53350; Plk1 PBD binding of FITC phosphopeptide, fluorescence polarization; Potency, µM, actives largely listed as inhibitors; hit rate 2.8% among 360,000; AID 720504; further: series mostly up to about 57 µM; nearly all actives have a fitted effect of over 65% in size
# A number is an active result; i = inactive; ? = inconclusive; nt = no result given; ! = a repeat was not active; [ ] = remark or other dose. Compounds with a hit are over-represented: about 9% of the library has one in this group of screens. The call rests on the fitted dose curve; in most records, active means well fitted curve in the direction sought with a large enough effect; inconclusive means small, poorly fitted or top-dose-only effect, or another doubt; inactive means no such curve, though single readings can be large; an effect the other way counts as inactive or inconclusive.
SMILES,BAZ2B block,HP1b chromo inh,G9a block,12-LOX inh,JMJD2A Tudor,PLK1 PBD inh
Cc1ccc(C)c(N(CC(=O)Nc2cc(Cl)ccc2Oc2ccccc2)S(C)(=O)=O)c1,i,i,i,i,i,i
COc1ccc(/C=C2\CN(Cc3ccccc3)C/C(=C\c3ccc(OC)cc3OC)C2=O)c(OC)c1,25µM,?,14µM,i,?,i
CC(C)Cc1nnc(NC(=O)CCC(=O)Nc2ccccc2)s1,i,i,i,i,i,i
CCN(CC)CCN1C(=O)C(=O)/C(=C(/O)c2c(C)[nH]c(C(=O)OC)c2C)C1c1cccnc1 (stereo unspecified),i,i,?,i,i,i
O=C(NCc1ccc2c(c1)OCO2)c1csc(N2CCN(c3ccc(F)cc3)CC2)n1,nt,nt,nt,i,nt,nt
C=CCn1c(SCc2nc3ccccc3nc2C)nnc1-c1ccoc1C,i,i,?,31.6µM,i,i
CC(C)CC(=O)N1CCC(N2CC3CC(C2)[C@H]2CCCC(=O)N2C3)CC1 (stereo partly specified),nt,nt,nt,i,nt,nt
O=C(OCC12CC3CC(CC(C3)C1)C2)c1cc([N+](=O)[O-])cc([N+](=O)[O-])c1,nt,nt,nt,i,nt,nt
CC(=O)N1Cc2ccccc2CC2(CCCN(CC3CCNC3)C2)C1 (stereo unspecified),nt,nt,nt,8.9µM,nt,nt
O=C(COc1coc(CN2CCc3ccccc32)cc1=O)N1CCCCC1,i,i,71µM,i,i,i
Cn1c(COc2cccc3cccnc23)nnc1SCC(=O)O,i,?,nt,7.9µM!,i,27µM
CN1CCC2(CCN3CCc4c(oc5ccccc45)C3C2)N(C)C1=O (stereo unspecified),nt,nt,15.8µM!,nt,nt,nt
Cc1cccc(C(=O)N2CCC(=O)N(C(COCc3cccc(Cl)c3)Cc3ccccc3)CC2)c1 (stereo unspecified),i,i,79.4µM,?,i,i
COc1ccc(NC(=O)CSc2ccc(-c3ccco3)nn2)cc1,i,i,nt,?,i,i
CC1=CSC2=NS(=O)(=O)CCN12,i,i,i,i,i[11.4 µM],23.8µM
CN1CCN(C(=O)c2ccc(Cn3cc(Cl)cn3)o2)CC1,i,i,70.8µM,i,i,i
Cc1ccc2cc(C(c3nnnn3C3CCCC3)N(Cc3cccnc3)Cc3ccco3)c(=O)[nH]c2c1 (stereo unspecified),i,i,20µM,i,?,i
CCOC(=O)CN(C(=O)CSc1nnc(-c2ccc(OC)c(OC)c2)o1)c1ccccc1,i,i,i,i,i,i
CC(C)(C)OC(=O)N1CCC(c2c(C(=O)NCCN3CCOCC3)cnn2-c2cccc(Cl)c2)CC1,i,i,i,i,i,nt
O=C(Nc1ccccc1-c1nnc(SCc2ccc(Cl)cc2)o1)c1ccccc1,i,i,i,i,i,i
CCc1ccc(C(O)(c2ccccc2OC)C(CN2CCOCC2)c2ccccc2)cc1 (stereo unspecified),nt,i,45µM,i,i,i
CCNc1nc2ccccc2nc1C(C#N)S(=O)(=O)c1ccc(C)c(C)c1 (stereo unspecified),nt,nt,nt,14µM,nt,nt
O=C(O)c1cc2n(n1)CCN(Cc1ccccc1Cl)C2=O,?,i,50µM,i,i[11.4 µM],i
O=C(COC(=O)c1ccc(O)cc1)c1ccc2c(c1)OCCO2,i,i,i,i,i,i
O=C(OCC(=O)N1CCCC1)c1cc(-c2ccco2)nc2ccccc12,nt,nt,nt,6.3µM,nt,nt
SMILES,BAZ2B block,HP1b chromo inh,G9a block,12-LOX inh,JMJD2A Tudor,PLK1 PBD inh
Cc1cc(C)c2c(c1)/C(=N/Nc1ccc(S(N)(=O)=O)cc1[N+](=O)[O-])CCC2,i,i,40µM,i,i,i
O=C(NNS(=O)(=O)c1ccccc1)c1cccc([N+](=O)[O-])c1,i,i,?,i,13µM,i
CCCOc1ccc(C(=O)NNC(=S)NC(=O)c2ccccc2[N+](=O)[O-])cc1,i,i,i[0.501 µM],?,i,i
S=C(Nc1ccccc1)Nc1cccc(Cl)c1Cl,i,i,nt,i,i,i
Cc1cc([N+](=O)[O-])nn1CCCC(=O)Nc1cc(Oc2ccc(F)cc2)cc([N+](=O)[O-])c1,i,i,?,i,i,i
CCN1CCN(C(=O)c2cnc3cc(C)nn3c2)CC1,nt,nt,nt,i,nt,nt
CCOc1ccccc1C(c1c(O)nc(SC)[nH]c1=O)c1c(O)nc(SC)[nH]c1=O,nt,i,nt,?,i,i
O=C(Nn1c(-c2ccc(Br)cc2)nc2ccccc2c1=O)c1cccnc1,nt,i,i,i,35µM,?
Cc1nn(Cc2ccccc2)c(C)c1CNC(=O)c1cc(Cl)c2c(c1)OCCCO2,nt,nt,nt,i,nt,nt
CCOc1ccc(NC(=O)c2c(NCc3ccc(C)o3)sc3c2CCCCC3)cc1,i,i,5.62µM,39.8µM,?,nt
COc1ccc(Nc2cc(C(=O)N3CCc4ccccc4C3)c3ccccc3n2)c(OC)c1,?,i,18µM,i,?,i
Cc1cccc(N2CCN(Cc3ccoc3)CC2)c1C,50µM,?,10µM,?,11µM,i
C/C(CC(C)(C)c1ccccc1)=N\NC(=O)CC#N,nt,nt,nt,i,nt,nt
COC(=O)c1c(NC(=O)c2cccc(N3C(=O)CCC3=O)c2)sc2c1CCN(C(C)=O)C2,i,i,79.4µM,i,i,i
CCCCC(CC)CNC(=O)C1CCC(CNS(=O)(=O)c2cccc3nsnc23)CC1 (stereo unspecified),i,i,i,i,i,nt
CC(C)C(=O)N1CCC(Oc2ccccc2-c2nc(C3CC3)no2)C1 (stereo unspecified),nt,nt,nt,i,nt,nt
COc1ccc(-n2cc(-c3ccccc3)[nH]c2=S)c(OC)c1,?,i,?,?,?,i
COCCN(C(=O)COC(=O)COc1ccc2ccccc2c1)c1c(N)n(Cc2ccccc2)c(=O)[nH]c1=O,nt,i,nt,i,i,i
CC(C)Cn1cc(NC(=O)NCc2ccc(Cl)cc2)c2ccccc2c1=O,i,i,?,i,40µM,nt
N#C/C(=C\c1cccnc1)c1ccc(Br)cc1,i,i,i,i,i,i
CN(C)CCCN(C(=O)c1cccc(Br)c1)c1nc2c(F)cc(F)cc2s1,nt,nt,nt,i,nt,nt
CCN(CC(=O)Nc1ccc(OC)cc1)C(=O)c1cc([N+](=O)[O-])ccc1N1CCOCC1,i,i,i,i,i,i
COc1ccc(N(CC(=O)NN=C2CCCC2)S(=O)(=O)c2ccccc2)cc1,i,i,i[12.7 µM],i,i,i
COCCCn1c(=N)c(C(=O)NCc2cccnc2)cc2c(=O)n3cc(C)ccc3nc21,i,i,i,i,i,nt
C/C(=N\NC(=O)c1cc2ccccc2cc1O)c1cccs1,i,i,i,i,i,i
SMILES,BAZ2B block,HP1b chromo inh,G9a block,12-LOX inh,JMJD2A Tudor,PLK1 PBD inh
C(=N\Nc1nncc2ccccc12)/c1ccccn1,25µM,i,i,?,79µM,i
CC(C)C1C(C#N)=C(N)Oc2n[nH]c(C(C)(C)C)c21 (stereo unspecified),i,i,i,i,i,i
COc1ccccc1NC(=O)CSc1n[nH]c(-c2ccco2)n1,nt,i,nt,i,i,27µM
O=C(N[C@@H](Cc1ccccc1)C(=O)O)c1cccnc1,i,i,50µM,i,i,i
CC1=C(C(=O)Nc2ccccc2)C(c2ccco2)C(C#N)=C(SCc2ccccc2)N1 (stereo unspecified),i,nt,?,nt,nt,nt
C[C@H](N)[C@H](O)c1cccc(O)c1,nt,nt,i[21.5 µM],i[22.9 µM],nt,nt
COc1ccc(N2CCN(C(=O)c3cc4c(s3)CCCCC4)CC2)cc1,13µM,?,?,i,50µM,i
CCOC(=O)c1c(-c2ccccc2)csc1NC(=O)/C(C#N)=C\c1ccc(O)c(OC)c1,nt,?,nt,i,28µM,i
